A number with no mark means an inactive call. For some of these results: Measured potencies and affinities stand elsewhere. Calls of active or inactive are those of the source. Unless noted, no rule for the calls is given here.

A short description of assay [1]: antimalarial activity against Dd2 strain (AID 2302;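 active = growth inhibition above 50% at the single 2 µM test dose, taken to imply half-maximal potency below 2 µM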;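 also: 0% = DMSO untreated growth and 100% = chloroquine plus artemisinin killed control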). The conditions noted are these: P. falciparum Dd2 in RBCs, LDH growth readout, 72 h; at 2 µM; active compounds read high.
Assay [2] in a line: human hepatoma cell viability loss – ATP luminescence, cytotoxicity control for P. falciparum antimalarial project, primary screen (AID 2303;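 active = inhibition above 50%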;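 also: 0% = DMSO wells and 100% = digitonin-killed cells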). The conditions noted are these: HepG2 viability, 24-48 h, at 10 µM, active compounds read high.
Assay [3] concerns the target L-lactate dehydrogenase (Plasmodium falciparum (isolate CDC / Honduras)) (UniProt Q27743). Description: PfLDH activity inhibition – cell lysate, 3D7 strain, counter-screen for P. falciparum growth inhibition project (AID 2304).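 Also: 0% = vehicle and 100% = reference inhibitor.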 Particulars: P. falciparum 3D7 crude extract, LDH APAD/NBT absorbance; at 2 µM; active compounds read high. For orientation: Counterscreens check selectivity or assay interference.

Assay [4] can be described thus: inhibition of 3D7 malaria parasite growth – strain 3D7 (AID 2306).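 Also: 0% = DMSO wells and 100% = chloroquine plus artemisinin control wells.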 The conditions noted are these: P. falciparum 3D7 erythrocytic growth, LDH absorbance, 72 h; at 2 µM; active compounds read high.
Assay [5] deals with Calcium-dependent protein kinase 1 (Plasmodium falciparum (isolate 3D7)) (UniProt P62344). Kind of assay: PfCDPK1 kinase inhibitors, biochemical, TCAMS library (AID 1159585; cut-off not given, nearly all actives have IC50 up to about 0.98 µM;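 also: inhibitors leave more ATP so luminescence rises with inhibition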). The conditions noted are these: recombinant PfCDPK1, Kinase-Glo ATP depletion luminescence. For orientation: In Kinase-Glo more light means more ATP remaining.
Assay [6] concerns the target Plasmodium falciparum protein kinase 6 (PK6, PF3D7_1337100) (UniProt Q8IDW1). Kind of assay: PfPK6 kinase inhibitors, biochemical, TCAMS library (AID 1159586). The conditions noted are these: recombinant PfPK6, Kinase-Glo ATP depletion luminescence.
Assay [7] concerns the target Protein kinase 7 (PK7), Plasmodium falciparum 3D7 (PF3D7_0213400) (UniProt Q7YTF7). Description: inhibition of Plasmodium PK7 catalytic activity – biochemical, TCAMS antimalarial set, Kinase-Glo luminescence (AID 1159587). The conditions noted are these: recombinant PfPK7, Kinase-Glo ATP depletion luminescence.
Assay [8] concerns the target Calcium-dependent protein kinase 4 (Plasmodium falciparum (isolate 3D7)) (UniProt Q8IBS5). Description: PfCDPK4 kinase inhibitors, biochemical, TCAMS library (AID 1159588; cut-off not given, nearly all actives have IC50 up to about 0.91 µM). The conditions noted are these: recombinant PfCDPK4, Kinase-Glo ATP depletion luminescence.

Sequence of Protein kinase 7 (PK7), Plasmodium falciparum 3D7 (PF3D7_0213400) (Q7YTF7 1-343): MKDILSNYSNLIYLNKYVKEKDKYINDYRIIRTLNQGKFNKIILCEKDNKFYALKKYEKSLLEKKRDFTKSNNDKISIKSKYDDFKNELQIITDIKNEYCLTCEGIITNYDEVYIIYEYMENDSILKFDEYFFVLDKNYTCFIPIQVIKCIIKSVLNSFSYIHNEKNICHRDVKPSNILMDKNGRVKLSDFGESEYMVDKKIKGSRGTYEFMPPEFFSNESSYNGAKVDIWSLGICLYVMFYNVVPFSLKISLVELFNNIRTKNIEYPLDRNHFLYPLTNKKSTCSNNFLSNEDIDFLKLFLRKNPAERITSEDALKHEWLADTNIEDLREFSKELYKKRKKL
Sequence of Calcium-dependent protein kinase 4 (Plasmodium falciparum (isolate 3D7)) (Q8IBS5 whole entry, looked up): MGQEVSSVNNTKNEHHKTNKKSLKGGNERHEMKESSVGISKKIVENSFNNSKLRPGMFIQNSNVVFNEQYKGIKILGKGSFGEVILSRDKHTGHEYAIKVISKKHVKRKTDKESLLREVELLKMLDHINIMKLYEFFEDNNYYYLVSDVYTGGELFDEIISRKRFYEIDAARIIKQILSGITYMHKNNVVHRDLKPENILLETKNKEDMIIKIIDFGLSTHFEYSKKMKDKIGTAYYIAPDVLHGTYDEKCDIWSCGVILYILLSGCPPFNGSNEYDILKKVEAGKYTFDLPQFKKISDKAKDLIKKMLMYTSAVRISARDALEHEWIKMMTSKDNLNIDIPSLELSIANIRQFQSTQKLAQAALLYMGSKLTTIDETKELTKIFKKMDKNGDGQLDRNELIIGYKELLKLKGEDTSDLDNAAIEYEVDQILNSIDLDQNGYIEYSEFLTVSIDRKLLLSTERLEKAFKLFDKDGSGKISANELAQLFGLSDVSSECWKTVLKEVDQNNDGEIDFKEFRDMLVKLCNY
Sequence of Plasmodium falciparum protein kinase 6 (PK6, PF3D7_1337100) (Q8IDW1 1-305): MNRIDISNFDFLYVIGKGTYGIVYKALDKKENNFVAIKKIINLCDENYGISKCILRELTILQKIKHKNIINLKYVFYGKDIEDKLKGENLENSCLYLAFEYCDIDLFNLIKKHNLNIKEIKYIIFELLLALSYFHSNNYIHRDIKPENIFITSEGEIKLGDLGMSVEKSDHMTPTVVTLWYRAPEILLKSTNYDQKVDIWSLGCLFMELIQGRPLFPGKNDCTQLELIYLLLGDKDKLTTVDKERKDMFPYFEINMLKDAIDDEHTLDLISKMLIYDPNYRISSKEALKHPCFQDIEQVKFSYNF
Sequence of Calcium-dependent protein kinase 1 (Plasmodium falciparum (isolate 3D7)) (P62344 whole entry, looked up): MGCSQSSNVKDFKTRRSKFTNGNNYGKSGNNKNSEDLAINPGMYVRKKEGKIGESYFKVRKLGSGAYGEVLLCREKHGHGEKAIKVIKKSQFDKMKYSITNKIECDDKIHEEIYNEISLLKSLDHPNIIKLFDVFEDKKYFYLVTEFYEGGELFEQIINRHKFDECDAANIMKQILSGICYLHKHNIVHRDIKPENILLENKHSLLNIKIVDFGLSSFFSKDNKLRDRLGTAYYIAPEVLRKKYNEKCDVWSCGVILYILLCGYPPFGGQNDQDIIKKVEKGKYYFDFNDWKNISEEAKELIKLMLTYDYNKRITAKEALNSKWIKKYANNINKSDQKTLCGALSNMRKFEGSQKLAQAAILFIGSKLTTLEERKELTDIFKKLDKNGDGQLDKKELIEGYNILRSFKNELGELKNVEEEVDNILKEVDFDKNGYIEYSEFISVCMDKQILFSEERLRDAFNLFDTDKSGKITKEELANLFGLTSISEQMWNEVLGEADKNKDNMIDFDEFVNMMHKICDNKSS
Sequence of L-lactate dehydrogenase (Plasmodium falciparum (isolate CDC / Honduras)) (Q27743 whole entry, looked up): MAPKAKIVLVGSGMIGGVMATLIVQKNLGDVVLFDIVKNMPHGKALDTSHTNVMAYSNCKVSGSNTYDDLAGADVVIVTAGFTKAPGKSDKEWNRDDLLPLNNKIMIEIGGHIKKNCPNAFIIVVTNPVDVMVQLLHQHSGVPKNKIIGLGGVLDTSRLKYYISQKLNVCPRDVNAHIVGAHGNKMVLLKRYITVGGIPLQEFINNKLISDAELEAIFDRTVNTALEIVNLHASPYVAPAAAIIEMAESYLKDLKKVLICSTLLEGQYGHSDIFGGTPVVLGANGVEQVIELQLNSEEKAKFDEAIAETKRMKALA

The inhibition is the relative decrease from the control value, in per cent. Consider `CC(=O)Nc1ccc(CN2CCC(CNC(=O)c3cc(-c4cccc(C(F)(F)F)c4)cs3)C2)cc1` (stereo not given), for which the growth inhibition in assay [1] was 3%; in assay [4] it was 97% (active). The inhibition in assay [2] was 24%; in assay [3], 2%. Besides, the result in assay [5], in assay [6], in assay [7] and in assay [8] was inactive.
`COc1c(C2CCN(CCCCNC(=O)c3ccc(-c4ccc(Cl)cc4)cn3)CC2)ccc2c1CCCC2`: the growth inhibition is 14% in assay [1] and 93% (active) in assay [4]. For the same compound, the figures for the inhibition in assay [2] and in assay [3] were 100% (active) and -3%, respectively. Further, the outcome in assay [5], in assay [6], in assay [7] and in assay [8] was inactive.
Regarding `O=C(Nc1cc(C(F)(F)F)ccc1N1CCOCC1)C(Cl)(Cl)Cl`, the growth inhibition in assay [1] and in assay [4] was 100% (active) throughout. The inhibition is -5% in assay [2] and 5% in assay [3]. In addition, the outcome in assay [5], in assay [6], in assay [7] and in assay [8] was inactive.
As for `CCCN(CCC)CC(O)COc1ccccc1C(=O)Nc1ccccc1` (stereo not given), the values for the growth inhibition in assay [1] and in assay [4] were 95% (active) and 92% (active), respectively. Moreover, the figures for the inhibition in assay [2] and in assay [3] were 6% and -2%, respectively. The outcome in assay [5], in assay [6], in assay [7] and in assay [8] was inactive.
As to `CN1CCC(NCc2cccc(-c3cccc(S(=O)(=O)NCc4ccccc4)c3)c2)CC1`, the growth inhibition in assay [1] was 6%; in assay [4], 100% (active). For the same compound, the inhibition was 57% (active) in assay [2] and -2% in assay [3]. Also, the result in assay [5], in assay [6], in assay [7] and in assay [8] was inactive.
With `Cc1cccc2[nH]c(-c3ccc(-c4cccc(CNCc5cnn(-c6ccccc6)n5)c4)s3)nc12`, the values for the growth inhibition in assay [1] and in assay [4] were 58% (active) and 98% (active), respectively. The figures for the inhibition in assay [2] and in assay [3] were 40% and -1%, respectively. Besides, the result in assay [5], in assay [6], in assay [7] and in assay [8] was inactive.
On to `CN(C)CCNCc1ccc(-c2cccc(-c3nc4ccccc4[nH]3)c2)cc1`, for which the values for the growth inhibition in assay [1] and in assay [4] were 63% (active) and 101% (active), respectively. For the same compound, the inhibition in assay [2] is 31%; in assay [3], 6%. Besides, the outcome in assay [5], in assay [6], in assay [7] and in assay [8] was inactive.
For the compound `COc1cc(NC(=O)c2cccs2)c(C(=O)NCc2ccc(C)cc2)cc1OC`, the values for the growth inhibition in assay [1] and in assay [4] were 88% (active) and 93% (active), respectively. For the same compound, the inhibition was 3% in assay [2] and -2% in assay [3]. Further, the outcome in assay [5], in assay [6], in assay [7] and in assay [8] was inactive.
Turning to `Cc1cc(-c2ccc(CNC3Cc4ccccc4C3)cc2)ccc1S(=O)(=O)NCCN1CCCC1`, the growth inhibition in assay [1] is 73% (active); in assay [4], 101% (active). For the same compound, the inhibition in assay [2] is 99% (active); in assay [3] it was 0%. The outcome in assay [5], in assay [6], in assay [7] and in assay [8] was inactive.
In the case of `CC(C)(C)c1ccc(CNC(=O)COc2ccc(-c3nnc(-c4cccc([N+](=O)[O-])c4)o3)cc2[N+](=O)[O-])cc1`, the growth inhibition in assay [1] is 25%; in assay [4] it was 93% (active). Besides, the figures for the inhibition in assay [2] and in assay [3] were 10% and -7%, respectively. For the same compound, the outcome in assay [5], in assay [6], in assay [7] and in assay [8] was inactive.
As for `O=C(Nc1cccc(CN2CCN(Cc3ccc(O)cc3)CC2)c1)c1cccc(C(F)(F)F)c1`, the growth inhibition in assay [1] was 15%; in assay [4] it was 91% (active). The results for the inhibition in assay [2] and in assay [3] were 21% and 2%, respectively. For the same compound, the outcome in assay [5], in assay [6], in assay [7] and in assay [8] was inactive.
Take `O=C1C(c2ccccc2)=C(Nc2ccc(OC(F)(F)F)cc2)c2ccccc21`: the growth inhibition in assay [1] and in assay [4] was 96% (active) throughout. In addition, the inhibition in assay [2] is 18%; in assay [3] it was 1%. The outcome in assay [5], in assay [6], in assay [7] and in assay [8] was inactive.
Take `CC(CN)OCn1cnc2c(N)ncnc21` (stereo not given): the growth inhibition in assay [1] is 3%; in assay [4], 95% (active). In addition, the inhibition in assay [2] was 17%; in assay [3], 4%. Also, the result in assay [5], in assay [6], in assay [7] and in assay [8] was inactive.
With `Cc1cc(-c2cccc3c(C(=O)N4CCc5cc6nccc(N7CCCN(C)CC7)c6cc54)cccc23)cc(C)n1`, the growth inhibition in assay [1] and in assay [4] was 100% (active) throughout. Further, the figures for the inhibition in assay [2] and in assay [3] were 17% and 6%, respectively. Further, the result in assay [5], in assay [6], in assay [7] and in assay [8] was inactive.
On to `O=C(Nc1nc(-c2cc(F)ccc2F)cs1)c1cncc(Br)c1`, for which the results for the growth inhibition in assay [1] and in assay [4] were 3% and 85% (active), respectively. Moreover, the inhibition in assay [2] was 16%; in assay [3] it was -4%. In addition, the outcome in assay [5], in assay [6], in assay [7] and in assay [8] was inactive.
Take `CN(Cc1cccc(O)c1)C1CCN(c2cc(NC(=O)c3ccc(F)cc3)ccn2)CC1`: the growth inhibition in assay [1] is 9%; in assay [4], 94% (active). Besides, the inhibition in assay [2] was 24%; in assay [3], -2%. Further, the outcome in assay [5], in assay [6], in assay [7] and in assay [8] was inactive.
For `COc1cc(OC)cc(C(=O)Nc2cccc(-c3cn4ccc(C)cc4n3)c2)c1`, the figures for the growth inhibition in assay [1] and in assay [4] were 45% and 86% (active), respectively. Also, the inhibition in assay [2] is 4%; in assay [3], 0%. In addition, the result in assay [5], in assay [6], in assay [7] and in assay [8] was inactive.
With `O=C(NCc1ccc(Cl)c(Cl)c1)c1ccc(-c2nc3cc(F)c(F)cc3[nH]2)cc1`, the figures for the growth inhibition in assay [1] and in assay [4] were 12% and 81% (active), respectively. The inhibition in assay [2] and in assay [3] was -2% each time. Further, the result in assay [5], in assay [6], in assay [7] and in assay [8] was inactive.
For the compound `Cc1ccc(Nc2nc(C)cc(NC3CCCC3)n2)cc1`, the growth inhibition in assay [1] was 89% (active); in assay [4] it was 100% (active). The inhibition in assay [2] was 33%; in assay [3], 0%. Also, the result in assay [5], in assay [6], in assay [7] and in assay [8] was inactive.
`O=C(Nc1cccc(F)c1)NC1CCN(c2ccnc3cc(Cl)ccc23)C1` (stereo not given): the growth inhibition in assay [1] was 64% (active); in assay [4], 101% (active). The inhibition in assay [2] is 13%; in assay [3], -1%. Besides, the outcome in assay [5], in assay [6], in assay [7] and in assay [8] was inactive.

The values above are taken from PubChem BioAssay.
